NS1 function inh: qHTS Assay for Inhibitors of Influenza NS1 Protein Function | 270,000 tested, 0.4% active | Potency, µM (doses to about 46.1 µM), without a hit: top-dose activity, positive = more growth | AID 2326, 2010; calls by dose curve; further: potency means the concentration at half of the fitted maximal effect; actives are rising curves; nearly all actives have a fitted effect of over 50% in size
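In this qHTS, NS1 from influenza A is expressed in budding yeast, where it slows growth. Cells are switched from glucose to 2% galactose medium (pH 6.0, -URA), treated with compound, and growth recovery is read at OD600.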
TbPYK inhibitor: qHTS of Trypanosoma Brucei Inhibitors. AID 624173, 2012. 410,000 tested, 0.12% active. TbPYK enzyme, Kinase-Glo Plus ATP luminescence, 45 min. Potency, µM (top dose mostly 76.8 µM), inactives show at the highest dose activity, negative = inhibition, actives largely listed as inhibitors; further: potency means the concentration at half of the fitted maximal effect; on the % scale 0 is the no-effect control and ±100 the full control effect; nearly all actives have a fitted effect of over 50% in size
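Quantitative HTS: titrated library compounds versus trypanosomal pyruvate kinase in TEA buffer (pH 7.2) containing KCl, MgCl2, BSA and Tween-20. Reactions were initiated with ADP, 130 uM final. Kinase-Glo Plus luminescence was read after 45 min at RT.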
SARS PLP yeast: qHTS of Yeast-based Assay for SARS-CoV PLP; S. cerevisiae expressing SARS-CoV PLpro, growth rescue; Potency, µM (series often up to 32.9 µM), for inactives: top-dose activity, positive = growth rescue, usual class: activators; 330,000 tested, 0.19% active; AID 485353, 2010; calls by dose curve; further: potency means the concentration at half of the fitted maximal effect; 0% is about no effect; nearly all actives have a fitted effect of over 55% in size
CHX counter: Cycloheximide Counterscreen for Small Molecule Inhibitors of Shiga Toxin | max response, % | cell reporter, cycloheximide protein synthesis inhibition counterscreen | AID 2314, 2010 | 300,000 tested, 12% active; in the data active means max response mostly above about 13%, no sharp cut-off; inactive means mostly below about 14%; further: read at 38.3 µM for the half of the compounds with a filed dose; 0% is about no effect
Shiga inhibitor: A qHTS for Small Molecule Inhibitors of Shiga Toxin. inhibition, % at 38.7 µM. 290,000 tested, 9.2% active. AID 2315, 2010. Vero cells, Shiga toxin protein synthesis inhibition reporter; in the data active means inhibition mostly above about 28%, no sharp cut-off; inactive means mostly below about 43%; further: 0% is about no effect
LmPK inhibitor: qHTS Assay for Inhibitors of Leishmania Mexicana Pyruvate Kinase (LmPK); Q27686; purified LmPK, Kinase-Glo ATP luminescence, 1 h; Potency, µM (top dose mostly 57.5 µM), inactives show at the top dose activity change, negative = inhibition, usual class: inhibitors; 290,000 tested, 0.37% active; AID 1721, 2009; further: potency means the concentration at half of the fitted maximal effect; on the % scale 0 is the no-effect control and ±100 the full control effect
Target sequence (Q27686 whole entry, looked up): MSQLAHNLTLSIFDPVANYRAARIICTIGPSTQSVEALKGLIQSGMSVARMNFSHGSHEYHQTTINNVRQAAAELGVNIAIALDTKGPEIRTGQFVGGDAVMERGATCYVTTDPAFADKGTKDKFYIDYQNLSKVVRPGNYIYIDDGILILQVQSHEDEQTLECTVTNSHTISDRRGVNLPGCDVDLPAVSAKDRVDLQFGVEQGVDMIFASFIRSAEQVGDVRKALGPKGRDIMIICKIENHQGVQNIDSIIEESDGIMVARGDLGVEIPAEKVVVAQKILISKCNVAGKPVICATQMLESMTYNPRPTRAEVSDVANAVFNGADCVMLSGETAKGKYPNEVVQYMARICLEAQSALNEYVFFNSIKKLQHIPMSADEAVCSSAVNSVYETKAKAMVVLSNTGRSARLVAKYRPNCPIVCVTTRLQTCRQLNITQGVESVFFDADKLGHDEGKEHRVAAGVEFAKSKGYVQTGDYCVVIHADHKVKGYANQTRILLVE
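In 50 mM imidazole pH 7.2 with 7 mM MgCl2, LmPK (0.1 nM) turned over PEP (0.5 mM) and ADP (0.1 mM) for 1 h at room temperature. Luciferase read-out of ATP.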
An asterisk follows results filed as active. The sample as a whole holds a higher share of hits than the screen did. Unless noted, the call rests on the fitted dose curve; in most records, active means well fitted curve in the direction sought with a large enough effect; inconclusive means small, poorly fitted or top-dose-only effect, or another doubt; inactive means no such curve, though single readings can be large; an effect the other way counts as inactive or inconclusive.

`O=C(CSCc1ccccn1)Nc1ccccc1` gave NS1 function inh -3.0%, TbPYK inhibitor -0.3%, SARS PLP yeast 4.0%, CHX counter 22.4*, Shiga inhibitor 37.8* and LmPK inhibitor -5.6%.
For Cc1ccc(CNc2ncnc3ccc(-c4ccoc4C)cc23)o1 the results were TbPYK inhibitor 7.6%.
Cc1ccc(C)c(NC(=O)COC(=O)c2nc(Cl)ccc2Cl)c1 was read as TbPYK inhibitor -9.5% and SARS PLP yeast -8.0%.
Screening CC(Sc1ccccc1)C(=O)NCCc1ccccc1 (centres undefined) returned NS1 function inh -6.1%, TbPYK inhibitor -1.4%, SARS PLP yeast -1.1%, CHX counter 24.1*, Shiga inhibitor 32.5* and LmPK inhibitor -1.7%.
For COCCOC(=O)CSc1ncccc1-c1nc2cc(C)c(C)cc2[nH]1 the results were TbPYK inhibitor -7.0%, SARS PLP yeast -12.8%, CHX counter 32.8*, Shiga inhibitor 71.0 and LmPK inhibitor 14.1µM*.
CCOC(=O)c1ccc(Nc2ncnc3ccc(C)cc23)cc1 was read as NS1 function inh -58.6%, TbPYK inhibitor 3.9%, SARS PLP yeast -4.0%, CHX counter 6.2, Shiga inhibitor 9.6 and LmPK inhibitor 1.4%.
For CN1C(N)=NC(=O)/C1=C/c1ccc(OC(F)(F)F)cc1 the results were TbPYK inhibitor -4.0%, SARS PLP yeast 5.2%, CHX counter 32.5*, Shiga inhibitor 40.5* and LmPK inhibitor 10.5%.
`Cc1cccc(N2CC(=O)N(c3cccc(C)c3)CC2=O)c1` gave NS1 function inh 2.2%, TbPYK inhibitor 2.7%, SARS PLP yeast 0.4%, CHX counter 5.9, Shiga inhibitor -5.1 and LmPK inhibitor 3.7%.
`Cc1c(NC(=O)c2ccco2)cccc1-c1nc2cccnc2s1` gave NS1 function inh -40.4%, TbPYK inhibitor -0.8%, SARS PLP yeast -13.2%, CHX counter 15.6*, Shiga inhibitor 30.8 and LmPK inhibitor 5.4%.
`O=C1/C(=C\c2ccc(O)c(O)c2)Oc2cc(O)ccc21` gave CHX counter 6.7 and Shiga inhibitor 19.3.
O=C(Nc1ccccc1)Nc1ccc2c(c1)CCC2 was read as NS1 function inh 17.2%, TbPYK inhibitor -1.9%, SARS PLP yeast -1.1%, CHX counter 81.4*, Shiga inhibitor 155.7* and LmPK inhibitor 1.1%.
`COc1ccccc1C1=NN(C(=S)Nc2ccccc2)C(c2ccco2)C1` (centres undefined) gave NS1 function inh inconclusive, TbPYK inhibitor -13.2%, SARS PLP yeast -1.5%, CHX counter 28.0*, Shiga inhibitor 51.3* and LmPK inhibitor -2.0%.
O=C(Cc1ccccc1)NN=Cc1ccccc1 was read as TbPYK inhibitor 0.2%.
Screening O=C(NCCc1ccccn1)c1ccc(OC(F)F)cc1 returned TbPYK inhibitor -2.6%, SARS PLP yeast -4.0%, CHX counter 25.4*, Shiga inhibitor 75.4* and LmPK inhibitor -7.0%.
COc1ccc(C(=O)NNC(=S)Nc2ccccc2)cc1 was read as TbPYK inhibitor -18.1%, SARS PLP yeast 2.1%, CHX counter 40.5*, Shiga inhibitor 58.2 and LmPK inhibitor -11.2%.
`CCCCOc1ccc(-c2ncc([N+](=O)[O-])cn2)cc1` gave NS1 function inh 6.8%, TbPYK inhibitor 0.5%, SARS PLP yeast 1.1%, CHX counter -2.1, Shiga inhibitor 17.5 and LmPK inhibitor 0.1%.
For COc1ccc(CNC(=O)N2CCN(C(=O)c3ccccc3)CC2)cc1 the results were TbPYK inhibitor 6.0% and SARS PLP yeast -1.6%.
For CCN(CC)c1ncnc2c1cnn2Cc1ccc(C)cc1 the results were NS1 function inh -7.3%, TbPYK inhibitor -1.6%, SARS PLP yeast -1.4%, CHX counter 7.1, Shiga inhibitor 16.6 and LmPK inhibitor -2.4%.
`Cn1c(=O)n(-c2ccc(C(C)(C)C#N)cc2)c2c3cc(-c4cnc5ccccc5c4)ccc3ncc21` gave TbPYK inhibitor 4.4%.
`CCOC(=O)c1nnn2c1nc(Nc1cccc(C(F)(F)F)c1)c1ccccc12` gave NS1 function inh 2.1%, TbPYK inhibitor 2.5%, SARS PLP yeast 1.1%, CHX counter -0.5, Shiga inhibitor -16.2 and LmPK inhibitor 4.0%.
Cc1[nH]c2ccc(-c3n[nH]c(=S)n3C)cc2c1C was read as NS1 function inh 3.1%, TbPYK inhibitor inconclusive, SARS PLP yeast -1.9%, CHX counter -6.4, Shiga inhibitor 2.2 and LmPK inhibitor -11.1%.
`CCOC(=O)Cc1c(C)nc2c(-c3ccccc3)cnn2c1C` gave NS1 function inh -15.4%, TbPYK inhibitor 4.8%, SARS PLP yeast -0.1%, CHX counter 36.0*, Shiga inhibitor 46.6 and LmPK inhibitor -4.7%.
Cc1nn(-c2ccc(N3CCOCC3)nn2)c(C)c1CCC(=O)Nc1ccccc1 was read as NS1 function inh -2.4%, TbPYK inhibitor 11.3%, SARS PLP yeast -1.3%, CHX counter 25.5*, Shiga inhibitor 19.8 and LmPK inhibitor -2.1%.
For Cc1ccccc1Cn1nnc(-c2ccc(F)cc2)n1 the results were NS1 function inh -2.9%, TbPYK inhibitor 2.0%, SARS PLP yeast -2.6%, CHX counter 19.1*, Shiga inhibitor 29.9* and LmPK inhibitor 5.5%.
`Cc1ccc(OCc2cc(C(=O)NCc3cn4ccccc4n3)no2)cc1C` gave NS1 function inh 5.0%, TbPYK inhibitor 1.0%, SARS PLP yeast -16.5%, CHX counter 20.2*, Shiga inhibitor 37.3* and LmPK inhibitor -0.6%.
`O=c1oc2ccccc2cc1-c1nc(-c2cccs2)no1` gave TbPYK inhibitor -12.6%.
For COc1ccccc1NC(=O)Nc1ccc2c(c1)CCC2 the results were NS1 function inh -51.1%, TbPYK inhibitor -11.2%, SARS PLP yeast 18.0%, CHX counter 52.8*, Shiga inhibitor 65.0* and LmPK inhibitor -13.8%.
COc1ccc(CNC(=O)C(=O)c2cn(CC(=O)N3CCOCC3)c3ccccc23)cc1 was read as NS1 function inh -6.9%, TbPYK inhibitor 0.0%, SARS PLP yeast -4.1%, CHX counter 15.3, Shiga inhibitor 25.3 and LmPK inhibitor -5.4%.
